The supplement of paper PMC12632987

Target: T1, FBXL12, Q9NXK8
T1 chain: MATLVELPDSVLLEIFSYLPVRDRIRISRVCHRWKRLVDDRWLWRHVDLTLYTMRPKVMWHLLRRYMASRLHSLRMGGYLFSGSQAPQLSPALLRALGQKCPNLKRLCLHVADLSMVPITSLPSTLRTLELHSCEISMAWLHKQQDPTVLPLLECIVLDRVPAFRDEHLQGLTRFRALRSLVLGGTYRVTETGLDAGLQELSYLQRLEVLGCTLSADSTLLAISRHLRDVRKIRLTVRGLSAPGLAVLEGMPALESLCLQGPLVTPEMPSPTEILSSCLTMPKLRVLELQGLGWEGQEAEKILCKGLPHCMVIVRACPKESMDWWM
Assay: median log2 fold change of GCK-ALFA target abundance (FLAG IP / Myc IP barcode read proportion) (log2 ratio); each designed protein is fused to an ALFA-tag nanobody in HEK293 cells to bring the named protein to FLAG-tagged glucokinase (GCK); Myc marks an untargeted standard; higher = target protein stabilised (more abundant)
Conditions: target protein: 3xFLAG-MCP-GCK-ALFA reporter; HEK293 landing pad (RPLP)
Outline: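 The readout is target abundance, the per-binder median log2 ratio of FLAG to Myc barcode read proportions. It came from HEK293 landing-pad cells carrying a recombined ALFA-nanobody-fused binder library, induced with 2 μg mL^−1 doxycycline and transfected with a plasmid for a FLAG-tagged target and a Myc-tagged standard. After 48 h, lysates were immunoprecipitated with anti-FLAG and anti-Myc, and circular RNA barcodes were reverse transcribed, amplified and sequenced. Each barcode needed a proportion of at least 10^−7 in both replicates and each binder at least 3 barcodes per replicate, a pseudocount of 10^−6 was added, and the replicates were pooled.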

B1: FBXL12_hotspot_20_43 (protein)
chain: MLLIRARLVGTREQMITTLRYAAAVVRALAERRRAANDATPEALALLEELARLYEEAAERLEAAPEEEWPAIRAATAAEQARLNERLEAELEAQERERAA
median log2 fold change: -0.466

B2: FBXL12_hotspot_23_50 (protein)
chain: MRELVLGIGGRPPEEQRAGALRAAELAAAFRPVADRIVVRLGPGVDGAVAAALRRVLEEDYGAEVLSETPEEAVPPEEVEALVAELRAAAEAAEARRRAA
median log2 fold change: 0.248

B3: FBXL12_hotspot_23_49 (protein)
chain: MRTLRIHLVSRDPEQNRAAARYAAELATRAVLHGWRVVLSGDDRRTVAAAHAVARVVEEVTGKEVEVTEPLHPEEEPLAEELAEELRPVVEAAKAAELAA
median log2 fold change: -0.0469

B4: FBXL12_hotspot_28_54 (protein)
chain: MKIEVKVSGPKEQVAQRILELLEALKQLVEELKKEYKEVKEKDPEKLPEFEKELEEKLEKIKSIAESLVKQAKELGEEAYKKAKEKAEEVKKAIEELKKA
median log2 fold change: -0.418

B5: FBXL12_hotspot_28_55 (protein)
chain: MKLEIRVRGPPEEVAKRILELVDAIVEVARQRKEELQRKVEEEGMPEEEARAELEENADRLLSALESLERNAESLPPELREEVLRRIREAREEIERIRKE
median log2 fold change: 0.147

B6: FBXL12_hotspot_23_46 (protein)
chain: MRTLVIHLTEQSPEEMVKATYYATKLAYLAVKHGWEVVLRASDAVTAMAARIIAEEIERRTGKEVRVEAEERPETAEEAEELRPRFEEAVRKAIEEVEAE
median log2 fold change: -0.32

B7: FBXL12_hotspot_24_51 (protein)
chain: QTITLVVRADLDLDPRDSPEEKRARLRAAVEGFLGSVETGIALADLMAARGRGAVDREAFEAAAAALLAAAEALGEADLAARVRAARARFLAAADRLEAA
median log2 fold change: 0.0803

B8: FBXL12_hotspot_23_44 (protein)
chain: MRLLRISLVEKPPEELRAGALYQAEVAALAILEGWEVEIEAEHPEAVAAAHAIARALREVTGKEVKVSRPLKPEERPLAEELLPELIAAIRAAIAAHRAR
median log2 fold change: 0.0454

B9: FBXL12_hotspot_23_47 (protein)
chain: MRTLVLSTFGTAPEDREASLEYAARLIVAAGRHGWRVVVVLEDRSSLELAATIAAMAKLVVGAEVVVKTDAEEELRELMERNRERAAELVAAAEAALAAE
median log2 fold change: -0.0403

B10: FBXL12_hotspot_28_52 (protein)
chain: MKVEVRVSGDPEQVAAQLLALLEAMTKIAKELAKELKKTKETDPSKVEEKRKEAEEAAEKIRSMVESILRQAESLSPEQQAQVRAAAEETFKALEELEKT
median log2 fold change: -0.0427

B11: FBXL12_hotspot_23_45 (protein)
chain: MRKLVITFAEAPDEEMVKATYYATKLALLAAEHGWEIVLRADNAVTGMAARIVAEAVEKRTGKKVEVIVKEDPSTKERAEKLAPKYEAAVEKAIAEVEAS
median log2 fold change: -0.506

B12: FBXL12_hotspot_20_42 (protein)
chain: MLRLRVGVSEDVEANRGSLLRAAELVEAFADRLAAEFPELAEVIARLRETARRAREAAARLPGLSPEEARALVREMSEEIAEVVEEASRAAEAARARRAA
median log2 fold change: 0.115

B13: FBXL12_hotspot_105_2 (protein)
chain: MARVRVGSTGPRALPLTVAGLAFAIYRGDEEEAERLRREAEALIAKRPAAEELRRLLEEAVALARALRAAAEAGDAAAAAAAAARLAAVIDELARLVEAE
median log2 fold change: -0.835

B14: FBXL12_hotspot_28_53 (protein)
chain: MKRTVIVRGEPEQVGQQILALLEAITEQAKALKAQLEANKNGDPAVLAELKEKLAKLESILESLKEEAERIRPQLSPELQARIDAAIEAAEKALKAAKAV
median log2 fold change: 0.0582

B15: FBXL12_hotspot_23_48 (protein)
chain: MRTLVLSTRGVAPEDREAAARYAAEMIVAAGRAGWRVRVVLQDRESLELAALIAAMARLVTGAEVVVLTDAAEELERLMEERREEARRLVEEARARLDAE
median log2 fold change: -0.469

B16: FBXL12_hotspot_28_56 (protein)
chain: AKRTVIVKGPPEQRAELMLKLAKAILEKSKELYKELKKVKDKDEEKVKELLEKLEKLADLAKSLLENAKKTLPKEYEEVVKEIEKLTKEVEKILKEAKKL
median log2 fold change: -0.777
